“And” between values parts separate entries of the source, which are not always exact repeats. Equal entries are not always repeated. About 83,000 compounds went through this panel and 20% of them were active in at least one assay; those are over-represented in the sample as a whole.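 96-well plates, one dose, 48 hours. Percent growth reported; active if below 10.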 Values without a mark were called inactive. The source made the active and inactive calls.
Each compound was assayed on MOLT-4 leukemia (assay: NCI-60 one-dose screen, 48 h (100 = growth as untreated, 0 = no growth, -100 = all killed)). Settings: 10 µM.
Description: Growth inhibition of the MOLT-4 human tumor cell line is measured as a screen for anti-cancer activity. Cells are grown in 96 well plates and exposed to the test compound for 48 hours. Compounds are tested at a single concentration, which is 10^-5 M for most compounds. The reported endpoint is percent growth (GI% or GIPRCNT), where numbers from 0 - 100% represent growth inhibition, and numbers from -100% - 0 represent cell death. For example, a value of 40 represents 60% growth inhibition. A value of 0 means no net growth occurred over the course of the experiment. A value of -40 indicates 40% of cells at the beginning of the experiment died by the end of the experiment. A value of -100 means all cells are dead at the end of the experiment.
NCI-60 Human Tumor Cell Lines Screen was performed using the standard one-dose NCI protocol, which is described in more detail at https://dtp.cancer.gov/discovery_development/nci-60/default.htm.
Compounds with GIPRCNT values below 10 were considered active. Activity score was based on GIPRCNT using the following formula: […]
Score is 0 for GIPRCNT values of 100 or above, 50 for GIPRCNT values of 0, and 100 for GIPRCNT values of -100.

For `O=C(O)CCCc1ccc(N(CCCl)CCCl)cc1`, the growth was 73.4% and 35.5%.

Same assay, conditions: 10 µM unless noted

Going from `C[C@H](O)CCC(=O)c1ccoc1` to `CCOC(=O)c1ccccc1C(=O)OCC`, the growth rises from 98.2% to 101%.

Going from `NC(=O)Oc1cc(OC(N)=O)cc(N(CCCl)CCCl)c1` to `O=C(O)c1ccccc1N(CCO)CCCl`, the growth rises from 13.1% to 98.3%.

Compared with `CC1=CC(=O)CCC12CCOC2=O` (stereo not given), `COC[C@H]1OC(=O)c2coc3c2[C@@]1(C)C1=C(C3=O)[C@@H]2CCC(=O)[C@@]2(C)C[C@H]1OC(C)=O` is lower in growth: 107% for the first, 42.2% for the second.

Compared with `CN(C)C(=S)SSC(=S)N(C)C`, `CCC(Br)(CC)C(=O)NC(N)=O` is higher in growth: 92.3% for the first, 99.2% for the second.

Compared with `C[C@]12CC[C@H]3[C@@H](CC=C4c5nc(-c6ccc(Br)cc6)sc5CC[C@@]43C)[C@@H]1CC[C@@H]2O`, `C[C@]12CCc3sc(Nc4ccc(O)cc4)nc3C1=CC[C@@H]1[C@@H]2CC[C@]2(C)C(=O)CC[C@@H]12` is lower in growth: 89.2% for the first, 11% for the second.

Compared with `COc1ccc2c(c1)C1(C)CCN(C)CC(C1)C2O` (stereo not given), `COc1cc2c(cc1OC)-c1c3c(cc4c1[C@@H](C2)N(C)CC4)OCO3` is lower in growth: 94.1% for the first, 11.9% for the second.

Going from `COc1ccn(C)c(=O)c1C#N` to `N#Cc1ccc(Cl)cc1`, the growth falls from 106% to 92.5%.

First: C=CCOC(=O)C(Br)CC (stereo not given)
Second: CCOP(=O)(OCC)C(=O)N(CC)CC
The growth of the first is lower: 102% for the first, 114% for the second.

Going from `C=C[Se]CC(=O)/C=C/c1ccccc1` to `N#CC(N)c1ccccc1` (stereo not given), the growth rises from 79.5% to 108%.

Compared with `Cc1cc(N)ccc1N`, `O=C(NC1=NCC[Se]1)c1ccccc1O` is lower in growth: 107% for the first, 30.3% for the second.

Going from `CC[C@H](C)[C@H](NC(=O)c1ncccn1)C(=O)N(C)[C@H](C[C@@H](OC(C)=O)c1nc(C(=O)N[C@@H](Cc2ccccc2)C[C@H](C)C(=O)OC)cs1)C(C)C` to `CC[C@H](C)[C@H](NC(=O)[C@H]1CCCCN1C)C(=O)N(C)[C@H](C[C@@H](OC(C)=O)c1nc(C(=O)N[C@@H](Cc2ccccc2)C[C@H](C)C(=O)O)cs1)C(C)C`, the growth falls from 20.2% to 12.8%.

Going from `c1ccc2c(c1)O[As](O[As]1Oc3ccccc3O1)O2` to `CCN(CC)CCn1c(=O)n(C)c2ccccc21`, the growth rises from 19.2% to 104%.

Going from `CC[C@H](C)[C@H](NC(=O)[C@H]1CCCCN1C)C(=O)N(C)[C@H](C[C@@H](OC(C)=O)c1cccc(C(=O)N[C@@H](Cc2ccccc2)C[C@H](C)C(=O)OC)n1)C(C)C` to `CC[C@H](C)[C@H](NC(=O)CN(C)C)C(=O)N(C)[C@H](C[C@@H](OC(C)=O)c1nc(C(=O)NC23C4C5C2C2C3C4C52C(=O)OC)cs1)C(C)C` (stereo not given in full), the growth falls from 13.6% to 11%.

Going from `CCCCOCCOP(=O)(OCCOCCCC)OCCOCCCC` to `CCCC(C)SP(=S)(SC(C)CCC)SC(C)CCC` (stereo not given), the growth rises from 92.3% to 110%.

`O=[P+](O)c1cccnc1` showed a growth of 109%.

For `CCCCCCCCCCCCCCCC[N+](C)(C)Cc1ccccc1`, the growth was -1.12% (active) and -55.3% (active).
For `CC(=O)OC1CC2(O)C(CCC3(C)C(c4ccc(=O)oc4)CCC32O)C2(C)CCC(OC3OC(CO)C(O)C(O)C3O)C=C12` (stereo not given), the growth was -19.6% (active).
In the case of `CC(C)c1cccc(C(C)C)c1O`, the growth is reported as 84% and 115%.
In the case of `C[C@@]12CCCc3coc(c31)C(=O)c1cc3c(cc12)C(=O)C1=C(NCCS1(=O)=O)C3=O`, the growth is reported as -31.5% (active).
For `COc1ccc2c(c1)c(-c1nc(-c3cn(C)c4ncccc34)cs1)cn2CCCCN1CCOCC1`, the growth was -15.6% (active).
In the case of `CN(C)[C@@H]1C(=O)C(C(N)=O)=C(O)[C@@]2(O)C(=O)C3=C(O)c4c(O)ccc(Cl)c4[C@@](C)(O)[C@H]3C[C@@H]12`, the growth is reported as 99.5% and 121%.
`CC[PH+](CC)CC.O=COC1OC([S-])C(OC=O)C(OC=O)C1OC=O.[Au+]` (stereo not given) was tested, and the growth was -29.1% (active).
`O=C(O)c1ccc(=O)[nH]c1` was tested, and the growth was 119% and 99.2%.
For `Oc1cc(N2CC2)c(O)cc1N1CC1`, the growth was 9.13% (active).

Same assay, conditions: 75 µM

With `O=C(O)CCCc1ccc(N(CCCl)CCCl)cc1` the growth was 6.72% (active).
